PLK1 PBD inh = qHTS for Inhibitors of PLK1-PDB (polo-like kinase 1 - polo-box domain): Primary Screen | 360,000 tested, 2.8% active | AID 720504, 2013 | Plk1 PBD binding of FITC phosphopeptide, fluorescence polarization | Potency, µM, usual class: inhibitors; note: series mostly up to about 57 µM; nearly all actives have a fitted effect of over 65% in size
VDR inhibitor = Inhibitors of the vitamin D receptor (VDR): qHTS | VDR-SRC2-3 peptide fluorescence polarization, 2 h | Vitamin D3 receptor (Homo sapiens), P11473 | Potency, µM, hits mostly inhibitors | AID 504847, 2011 | 400,000 tested, 0.93% active
Target sequence (P11473 whole entry, looked up): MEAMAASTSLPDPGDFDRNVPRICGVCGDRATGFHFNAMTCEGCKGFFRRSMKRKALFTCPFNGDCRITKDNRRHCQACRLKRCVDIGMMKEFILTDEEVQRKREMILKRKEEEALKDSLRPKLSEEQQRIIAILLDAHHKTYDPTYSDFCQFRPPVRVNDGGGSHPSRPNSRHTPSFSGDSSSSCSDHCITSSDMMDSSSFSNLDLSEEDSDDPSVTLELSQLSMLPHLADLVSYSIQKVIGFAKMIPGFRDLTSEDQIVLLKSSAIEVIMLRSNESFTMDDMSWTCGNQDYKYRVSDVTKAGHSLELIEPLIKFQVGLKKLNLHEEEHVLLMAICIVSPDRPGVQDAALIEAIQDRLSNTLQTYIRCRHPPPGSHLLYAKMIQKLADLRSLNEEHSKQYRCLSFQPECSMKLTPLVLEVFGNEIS
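FP read-out; VDR + SRC2-3 coactivator peptide; 23 nl compound by pintool; 2 h RT incubation; reagents held at 4 deg C, protected from light.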
G9a inh = qHTS Assay for Inhibitors of Histone Lysine Methyltransferase G9a; 350,000 tested, 8.8% active; Histone-lysine N-methyltransferase EHMT2 (Homo sapiens), Q96KQ7; AID 504332, 2011; Potency, µM (doses to about 102 µM), most hits filed as inhibitors; G9a H3K9 monomethylation, AlphaScreen, 2 h; note: nearly all actives have a fitted effect of over 75% in size
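AlphaScreen detection with an anti-monomethyl H3K9 antibody quantified product after a 2 h room-temperature reaction containing 500 nM biotinylated H3K9 peptide, 20 µM SAM and 20 nM enzyme, which had been preincubated 15 min with compound.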
JMJD2A Tudor inh = qHTS Assay for Inhibitors of JMJD2A-Tudor Domain; Lysine-specific demethylase 4A (Homo sapiens), O75164; AlphaScreen JMJD2A-Tudor / H3K4me3 peptide binding; Potency, µM (highest dose often 114 µM), usual class: inhibitors; 390,000 tested, 4.4% active; note: nearly all actives have a fitted effect of over 50% in size
HP1b binding inh = HTS for Inhibitors of HP1-beta Chromodomain Interactions with Methylated Histone Tails; Chromobox protein homolog 1 (Homo sapiens), P83916; AlphaScreen HP1-beta / biotin-H3K9me3 peptide binding; Potency, µM (top dose mostly 114 µM), usual class: inhibitors; 390,000 tested, 0.56% active; note: nearly all actives have a fitted effect of over 70% in size
Target sequence (P83916 whole entry, looked up): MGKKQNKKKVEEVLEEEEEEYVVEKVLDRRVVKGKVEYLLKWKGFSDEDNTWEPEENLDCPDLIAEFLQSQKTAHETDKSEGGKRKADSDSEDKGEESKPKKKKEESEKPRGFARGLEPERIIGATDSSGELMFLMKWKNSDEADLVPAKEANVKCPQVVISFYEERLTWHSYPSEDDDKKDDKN
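AlphaScreen: HP1-beta (50 nM) preformed 30 min with biotin-H3(1-18)K9me3 peptide (50 nM) in PBS pH 7.4, 0.01% Tween-20. Compound added for 30 min at RT, then streptavidin donor/nickel chelate acceptor beads (10 ug/mL) for 30 min.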
BAZ2B block = qHTS Assay for Inhibitors of BAZ2B; 360,000 tested, 4.4% active; Bromodomain adjacent to zinc finger domain protein 2B (Homo sapiens), Q9UIF8; AlphaScreen BAZ2B-H3K14Ac peptide displacement; Potency, µM (series often up to 114 µM), most hits filed as inhibitors; note: nearly all actives have a fitted effect of over 60% in size
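Protein-peptide AlphaScreen: BAZ2B 50 nM, b-H3K14Ac 50 nM, 1x PBS pH 7.4 + 0.01% Tween-20. Preincubation 30 min RT; cpd 30 min RT (top 110 uM); beads 20 min RT, light-protected.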
Large screens that a line does not name were inactive. Only some compounds are listed: those with a hit (about 11% of all), similar ones and a draw of the others. Calls come from the whole dose curve; as a rule, active = well fitted curve in the direction sought with a large enough effect; inconclusive = small, poorly fitted or top-dose-only effect, or another doubt; inactive = no such curve, though single readings can be large; an effect the other way counts as inactive or inconclusive.

OCCN1c2ccccc2CCc2ccccc21	none (no result: G9a inh, BAZ2B block)
C=CS(=O)(=O)c1sc(Cl)c(N2CCOCC2)c1[N+](=O)[O-]	PLK1 PBD inh 0.53µM, VDR inhibitor inconclusive, G9a inh 8.9µM, JMJD2A Tudor inh 79µM, HP1b binding inh inconclusive, BAZ2B block inconclusive
O=S(=O)(c1ccc(F)cc1)N1CCC(N2CCCC2)CC1	G9a inh inconclusive, JMJD2A Tudor inh 20µM, HP1b binding inh inconclusive, BAZ2B block inconclusive
Cc1cc2c(s1)c1cnn(Cc3ccc(F)c(F)c3)c(=O)c1n2C	none (no result: PLK1 PBD inh, VDR inhibitor, G9a inh, HP1b binding inh, BAZ2B block)
Cc1ccc2nc(C)c(C(=O)NN=C3CCN(C)CC3)n2c1	none
CCOC(=O)C(CC)(CC)C(=O)/C=C/c1cccc(Br)c1	VDR inhibitor 79.4µM (no result: G9a inh, BAZ2B block)
COC(=O)c1ccc2c(=O)n(CCCCCC(=O)N3CCN(c4cc(C)ccc4C)CC3)c(=O)[nH]c2c1	none (no result: PLK1 PBD inh)
CN1c2ccsc2C(O)=C(C(=S)Nc2ccc(F)c(Cl)c2)S1(=O)=O	PLK1 PBD inh inconclusive, VDR inhibitor inconclusive, G9a inh 18µM, BAZ2B block inconclusive
CCN(c1ccccc1)S(=O)(=O)c1ccc(C(=O)Nc2nnc(COC)o2)cc1	JMJD2A Tudor inh 56µM, BAZ2B block 56µM
CC(C)/C=C(/C(=O)c1ccc(Cl)cc1Cl)n1cncn1	VDR inhibitor inconclusive
CC1=C(/C=C/C(C)=C/C=C/C(C)=C/CO)C(C)(C)CCC1	VDR inhibitor inconclusive (no result: G9a inh, BAZ2B block)
Cc1ccc(C(=O)c2oc3ccccc3c2NC(=O)COc2ccccc2Cl)cc1	BAZ2B block 50.1µM (no result: PLK1 PBD inh)
O=C(NCCc1ccccc1)c1ccc(-c2ccc(F)c(F)c2)c2ccoc12	none (no result: VDR inhibitor, G9a inh, JMJD2A Tudor inh, HP1b binding inh, BAZ2B block)
CC(C)(C)c1ccc(C(=O)NC2=NC(c3cccc(F)c3)CC(=O)N2)cc1 (stereo not given)	none (no result: PLK1 PBD inh)
Cc1ccccc1-n1c(=O)cc(N2CCN(Cc3ccccc3)CC2)[nH]c1=O	G9a inh 56.2µM
CCN(CC)CCC(C)OC(c1ccccc1)c1ccccc1 (stereo not given)	G9a inh inconclusive, JMJD2A Tudor inh 25µM
CC1(C)Oc2ccc3ccc(=O)oc3c2/C(=C/Nc2cccc(O)c2)C1=O	G9a inh 45µM, JMJD2A Tudor inh 40µM, HP1b binding inh inconclusive, BAZ2B block inconclusive
CN(/N=C/c1ccc([N+](=O)[O-])o1)c1ccccc1	G9a inh 22µM, JMJD2A Tudor inh 32µM, HP1b binding inh 35µM, BAZ2B block 14µM
O=C(NCCCn1ccnc1)C(=O)NCC(c1cccnc1)N1CCN(c2ccc(F)cc2)CC1 (stereo not given)	G9a inh 50µM, BAZ2B block 50µM
CCOC(=O)c1c(C)[nH]sc1=S	PLK1 PBD inh inconclusive, G9a inh 3.5µM, JMJD2A Tudor inh 25µM, HP1b binding inh inconclusive
COC(=O)c1ccc(NCc2cc(O)ccc2O)cc1O	JMJD2A Tudor inh 8.9µM, HP1b binding inh 56µM (no result: G9a inh, BAZ2B block)
CS(=O)(=O)c1ccc(C(=O)OCC(=O)N2CC(=O)Nc3ccccc32)cc1[N+](=O)[O-]	VDR inhibitor inconclusive (no result: PLK1 PBD inh, G9a inh, BAZ2B block)
Cc1nn(-c2ccccn2)c2c1C(c1ccsc1)C1=C(CCCC1=O)N2 (stereo not given)	G9a inh inconclusive
Cc1ccc(-n2c(=O)cc(N3CCN(c4ccccc4Cl)CC3)[nH]c2=O)cc1	none (no result: PLK1 PBD inh)
COc1ccc(NC(=O)CSc2nc3ccc(OC)cc3[nH]2)cc1	none
Cc1nnc(SCC(=O)Nc2ccc(N3CCOCC3)cc2)o1	G9a inh 50µM
CCOc1ccc(-n2cc(C(=O)NC(C)C)c3cc(OC)c(OC)cc3c2=O)cc1	PLK1 PBD inh 24µM, VDR inhibitor inconclusive, JMJD2A Tudor inh 20µM
CCc1nnc(N2C(=N)SCC2=O)s1	G9a inh 28µM, JMJD2A Tudor inh 28µM, BAZ2B block 79µM
CCOc1ccc(CN2CCC(C(=O)N3CCN(c4ccccc4F)CC3)CC2)cc1OC	G9a inh 8.91µM, JMJD2A Tudor inh 7.08µM, HP1b binding inh inconclusive, BAZ2B block inconclusive
CS(=O)(=O)C1=NSC2=NC(=O)/C(=C\c3cccn3-c3ccccc3Cl)C(=N)N21	PLK1 PBD inh inconclusive, G9a inh 50.1µM, JMJD2A Tudor inh inconclusive, BAZ2B block 50.1µM
COc1ccc(CC2=C(O)c3ccccc3C(=O)C2=O)cc1	PLK1 PBD inh inconclusive, VDR inhibitor inconclusive, G9a inh inconclusive, BAZ2B block inconclusive
Cc1ccc(NC(=O)c2c(C)oc3ccc(O)c(CN4CCCCC4)c23)cc1	none (no result: PLK1 PBD inh)
CSC(=NS(=O)(=O)c1ccccc1)NNC(=O)c1c(-c2c(Cl)cccc2Cl)noc1C	none (no result: VDR inhibitor, G9a inh, JMJD2A Tudor inh, HP1b binding inh, BAZ2B block)
Cc1cccc(NC(=O)c2ncn3c2C(=O)N[C@H](C)C3)c1	none (no result: VDR inhibitor, G9a inh, JMJD2A Tudor inh, HP1b binding inh, BAZ2B block)
CCOC(=O)Cc1csc(NC(=O)c2ccncc2)n1	none
C#CCOCCOCCOCCNc1nc(N2CCN(C(=O)[C@H](CCCCN)n3cc([C@@H](N)CO)nn3)CC2)nc(N2CCN(C(=O)[C@H](Cc3cc4ccccc4[nH]3)n3cc([C@@H](N)CC(C)C)nn3)CC2)n1	BAZ2B block 45µM (no result: PLK1 PBD inh, VDR inhibitor, JMJD2A Tudor inh, HP1b binding inh)
CN(C)C=NC1=NN(c2cccc(C(F)(F)F)c2)CC1	G9a inh 2.2µM, JMJD2A Tudor inh inconclusive, BAZ2B block inconclusive
COCCCNC(=O)C1=CCN(S(=O)(=O)c2ccc(C)cc2)CC1	G9a inh 35µM
COc1ccc(-c2nc(CSCC(=O)N3CCC(C(N)=O)CC3)c(C)o2)cc1OC	G9a inh 45µM
COC(=O)C1=C(C(=O)OC)C(c2ccc(OC)c(OC)c2)c2sc(=O)[nH]c2S1 (stereo not given)	VDR inhibitor 79.4µM, G9a inh 28.2µM, JMJD2A Tudor inh 39.8µM
Brc1ccc(OCCCCN2CCCCC2)cc1	none (no result: G9a inh)
Cc1ccc(Nc2ccc(N3CCN(C(=O)c4ccc([N+](=O)[O-])cc4Cl)CC3)nn2)cc1	JMJD2A Tudor inh inconclusive, BAZ2B block inconclusive (no result: PLK1 PBD inh)
CC1CC2c3cccc(C(=O)O)c3C(=O)N2c2ccc(Cl)cc21 (stereo not given)	none (no result: BAZ2B block)
Cc1ccc(-n2cccc2/C=C2/C(=N)N3C(=NC2=O)SN=C3S(C)(=O)=O)cc1	PLK1 PBD inh inconclusive, G9a inh 39.8µM, JMJD2A Tudor inh 15.8µM, BAZ2B block 44.7µM
COCCn1nnnc1C(c1ccccc1OC)N1CCN(c2ccccc2)CC1 (stereo not given)	G9a inh 45µM, JMJD2A Tudor inh 45µM
Cc1ccc(OCC(=O)Nc2ccc(S(=O)(=O)Nc3ccccn3)cc2)cc1C	G9a inh 50µM
CSc1ccc(S(=O)(=O)N2CCC(C(=O)N3CCc4ccccc4C3)CC2)cc1	G9a inh 40µM
